# Measurements from PubChem BioAssay AID1768 (National Center for Advancing Translational Sciences (NCATS), 2009).
# Among all 270,000 compounds or so, about 620 (0.23%) were called active. Another 12% or so got no clear call; they are omitted. The entries come from a sample that favours actives as a whole. A number with no mark means an inactive call. Calls come from the whole dose curve; as a rule, active = well fitted inhibition curve with a large enough effect in the polarisation, with a control signal flat (not every such curve was filed as active); inconclusive = small, poorly fitted or top-dose-only effect, or effect the other way, or a change in a side signal; inactive = no such curve, though single readings can be large or run the other way; the % refers to the polarisation.
# Target: Menin (Homo sapiens) (UniProt O00255)
# Test: qHTS Assay for Inhibitors Targeting the Menin-MLL Interaction in MLL Related Leukemias: Competition With Texas Red Labeled MLL-derived Mutant Peptide; for FP activity change, negative = inhibition: % of control where 0% means no effect
# Conditions: fluorescence polarization; series mostly up to 61.6 µM; FP activity change, negative = inhibition: at the top concentration
# Potency is the fitted concentration of half-maximal effect.
# Sequence of Menin (Homo sapiens) (O00255 whole entry, looked up): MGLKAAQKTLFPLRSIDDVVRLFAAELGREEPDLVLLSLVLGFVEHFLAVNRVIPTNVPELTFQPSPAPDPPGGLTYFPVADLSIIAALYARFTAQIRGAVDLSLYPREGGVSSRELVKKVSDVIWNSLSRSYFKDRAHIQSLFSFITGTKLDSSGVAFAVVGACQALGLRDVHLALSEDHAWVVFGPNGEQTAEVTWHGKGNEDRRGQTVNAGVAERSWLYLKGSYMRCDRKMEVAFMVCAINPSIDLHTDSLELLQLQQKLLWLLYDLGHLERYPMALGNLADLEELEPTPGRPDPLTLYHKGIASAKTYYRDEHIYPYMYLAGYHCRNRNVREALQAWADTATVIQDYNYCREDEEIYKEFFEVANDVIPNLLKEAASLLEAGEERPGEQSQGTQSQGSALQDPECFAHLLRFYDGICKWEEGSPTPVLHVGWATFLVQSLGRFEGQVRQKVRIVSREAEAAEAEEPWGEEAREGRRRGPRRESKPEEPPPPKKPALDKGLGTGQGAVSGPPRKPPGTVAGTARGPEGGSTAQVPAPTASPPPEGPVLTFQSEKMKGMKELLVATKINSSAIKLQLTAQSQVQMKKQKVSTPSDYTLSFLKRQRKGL
SMILES,"FP activity change, negative = inhibition",Potency
Cc1nn(-c2ccc([N+](=O)[O-])cc2)c(N)c1-c1ccccc1,17.3%,–
COc1ccc(CNC(=O)/C(C#N)=C/c2cccc(OC)c2OC)cc1,-18.7%,–
COc1ccc(N2CCN(S(=O)(=O)CCNC(=O)C34CC5CC(CC(C5)C3)C4)CC2)cc1,-25%,–
Cc1cccc(OC(C)C(=O)N2CCc3ccccc3C2)c1 (centres undefined),-12.6%,–
CCc1cccc(C)c1N1C(=O)CN(Cc2ccccc2)C1=S,32.1%,–
Cc1ccccc1Nc1nc(-c2cccnc2)cs1,0.491%,–
CCc1ccc(C(CNc2nc(C(F)(F)F)nc3ccccc23)N(C)C)cc1 (centres undefined),-1.15%,–
CC(C)C[C@@H](COc1ccccc1)N1CCN(CC(C)C)CCC1=O,-8.58%,–
COc1ccc(C(C(=O)NC(C)(C)C)N(Cc2ccc(F)cc2)C(=O)CCC(=O)Nc2cc(C)on2)cc1 (centres undefined),-29.2%,–
CCOC(=O)C(Cc1ccc(N)cc1)N1C(=O)c2ccccc2C1=O (centres undefined),-0.825%,–
Cc1ccc(C(=O)Nc2nnc(-c3cccs3)s2)cc1C,–,10 µM (active)
Cc1ccccc1OCC(=O)Nc1ccc(S(=O)(=O)N2CCOCC2)cc1,30.5%,–
CC1CCN(C2=NC(=O)/C(=C/c3ccc(O)cc3)S2)CC1,-0.925%,–
O=C(NCCc1c[nH]c2ccccc12)C1CCN(Cc2ccc(Br)cc2)CC1,-2.52%,–
Cc1c(C(=O)NCC(c2ccco2)N2CCCC2)oc2ccc(Cl)cc12 (centres undefined),-16.2%,–
Cn1nccc1C(=O)N1CCCC(C(=O)c2ccc(Oc3ccccc3)cc2)C1 (centres undefined),-18.8%,–
Cc1cc2c(c(=O)n1Cc1ccccc1)C1O[C@](CCCCN3C(=O)c4ccccc4C3=O)(Cc3ccccc31)O2,12.4% [at 11.7 µM],–
CCOc1ccccc1NC(=S)N1CCN(c2cccc(C)c2C)CC1,-1.61%,–
O=C(NCC1CC1)C1(C(F)(F)F)C/C(=C\CCO)CCCO1 (centres undefined),-11.6%,–
CCn1c(Cc2ccc(OC)cc2)nnc1SCC(=O)Nc1ccc(N2CCOCC2)cc1,3.37%,–
COc1cccc(OCC(O)CNC(=O)c2oc3c(C)c(C)ccc3c2C)c1 (centres undefined),-16.1%,–
FC(F)(F)c1nnc2c3ccccc3c(Cl)nn12,-2.32%,–
Cc1noc(C)c1-c1ccc2ncnc(NCc3ccc4[nH]ccc4c3)c2c1,28.6%,–
O=C1OC2(CCCCC2)CC2=C1C1O[C@](c3ccsc3)(Cc3ccccc31)O2,-0.298% [at 11.7 µM],–
Cc1ccc(N2CCN(C(=O)c3cccs3)CC2)c(C)c1,-9.4%,–

SMILES,"FP activity change, negative = inhibition",Potency
Cc1cc(C)nc(N/N=C/c2c(CO)cnc(C)c2O)n1,-1.68%,–
CCCN1CC=C2C(C#N)=C(N)C(C#N)(C#N)C(c3cc(OC)ccc3OC)C2C1 (centres undefined),-20.9%,–
COCCNc1ccc(-c2n[nH]c(=O)c3ccccc23)cc1[N+](=O)[O-],12.6%,–
O=C(/C=C/Nc1ccccc1OC(F)(F)F)C(F)(F)F,5.87%,–
Cc1c(C)c2c(OCC(=O)NCCCO)cc3c(c2oc1=O)CCC(C)(C)O3,-20.7%,–
Cc1ccc(S(=O)(=O)c2nc(-c3cccs3)oc2NCc2cccnc2)cc1,7.57%,–
CCCC[C@]12Cc3cc(OC)c(OC)cc3C(O1)C1=C(CC3(CCCCC3)OC1=O)O2,-17.1% [at 11.7 µM],–
CCc1ccc(N(C(=O)c2csnn2)C(C(=O)NC2CCCCC2)c2cccnc2)cc1 (centres undefined),-8.39%,–
Cc1nc2ccc(C(=O)N(C)CC3CCCN(CCc4ccc(Cl)cc4)C3)cc2[nH]1 (centres undefined),0.888%,–
CCn1c(=N)c(C(=O)NCCCOC)cc2c(=O)n3cccc(C)c3nc21,-13.2%,–
CCCOc1ccc(N/C=C/C(=O)C(C)(C)C)cc1,1.33%,–
Cc1ccc(S(=O)(=O)NNC(=O)/C=C/c2cccc(F)c2)cc1,-0.819%,–
O=C(COC(=O)c1cccs1)Nc1ccccc1Cl,0.3%,–
COc1ccc(-c2noc(CCCC(=O)NC3CCCC3)n2)cc1OC,-7.12%,–
COc1ccc(NC(=O)c2cc(-c3cc(OC)c(OC)c(OC)c3)nc3ccccc23)c(OC)c1,13.1%,–
CCCNC(=O)CCc1c(C)nc2c(c(C)nn2-c2ccc(C)cc2)c1C,11.6%,–
CNc1nc2c(C)cccn2c(=O)c1C=Nc1ccc(OC)cc1,-16.5%,–
COC(=O)c1cc(S(=O)(=O)NCC2CCN(Cc3ccc(Cl)cc3)CC2)cn1C,-0.368%,–
CCOc1ccc(NC(=O)c2nc(SCC)ncc2Cl)cc1,-7.71%,–
Cc1ccc(C(=O)Oc2coc(CSc3nnc(NC(=O)c4cccs4)s3)cc2=O)cc1C,-14.4%,–
O=C1CCN(Cc2ccccc2)CCN1[C@H](CSc1ccccc1)c1ccccc1,-15.5%,–
CC(=O)N1c2ccc(S(=O)(=O)N3CCC(C(=O)NC4CCCC(C)C4C)CC3)cc2CC1C (centres undefined),-6.75%,–
Cc1ccc(-n2ncc(C(=O)NC3CC3)c2C2CCN(C(=O)OC(C)(C)C)CC2)c(C)c1,0.388%,–
O=C(NCCCO)c1cc2c([nH]c3ccccc32)c(-c2ccc(F)cc2)n1,8.97%,–
CCOc1cc(-c2cc(-c3ccc(NC(C)=O)cc3)nc(N)c2C#N)ccc1O,19.5%,–

SMILES,"FP activity change, negative = inhibition",Potency
O=C(COC(=O)c1c2c(nc3ccccc13)/C(=C\c1cccs1)CCC2)Nc1ccccc1Cl,–,14.1 µM (active)
C=CCn1c(C23CC4CC(CC(C4)C2)C3)n[nH]c1=S,-20.5%,–
COc1ccc(OC)c(CNC(=O)Cn2nc(C)c3c(C)n(-c4ccc(C)cc4)nc3c2=O)c1,-14.1%,–
O=C1CCC(C(=O)N2CCN(c3ccccc3Cl)CC2)CN1CC1CCCCC1 (centres undefined),-14.6%,–
O=S(=O)(Nc1cccc(Oc2ccc(Cl)cc2)n1)c1ccc(F)cc1,41.6%,–
COc1cccc(N2C(=O)CN(Cc3ccccc3)C2=S)c1,32.3%,–
CC(C)(O)C#Cc1ccc(CN2CCC(CO)(CCc3ccccc3)CC2)cc1,8.13%,–
Cc1ccc(C(=O)NNC(=O)c2cccs2)cc1,9.25%,–
Cc1ccc(CNC(=O)C2(C(F)(F)F)C/C(=C\CCO)CCCO2)o1 (centres undefined),2.61%,–
CC1CCCCC1NC(=O)CCS(=O)(=O)c1ccc2c(c1)NC(=O)CO2 (centres undefined),-10.4%,–
CCOc1cccc(C(=O)Nc2nnc(-c3cccs3)s2)c1,-22.3%,–
NC(=O)c1ccc(Nc2ccc3c(c2)CCC3)c([N+](=O)[O-])c1,-23.3%,–
COC(=O)c1ccc(CN2C(=O)NC(c3ccccc3)(c3ccccc3)C2=O)o1,-16.5%,–
COC(=O)C(CC(C)C)NS(=O)(=O)c1cc(Br)ccc1Br (centres undefined),-7.91%,–
Cc1ccc(S(=O)(=O)N(Cc2ccccc2)c2ccccn2)cc1[N+](=O)[O-],-17.7%,–
Cc1ccc(CNC(=O)C2CCCN2S(=O)(=O)c2ccc3c(c2)C(C)(C)C(=O)N3C)cc1 (centres undefined),2.45%,–
COc1cc(/C=C2\CCCc3c2nc2ccccc2c3C(=O)O)cc(Cl)c1O,16.7%,–
CCOC(=O)c1ccc(NC(=O)c2ccc(NC(=O)C3CCCO3)cc2)cc1 (centres undefined),28.3%,–
COc1ccc(CN2CCC(=O)c3ccccc3S2(=O)=O)cc1,4.64%,–
COc1ccc(-c2ccc(OC)c(C3C4C=CCC(C)C4C(=O)N3Cc3ccccc3)c2)cc1C (centres undefined),-28.8%,–
CCOC(=O)c1c(-c2ccc(-c3ccccc3)cc2)csc1NC(=O)CCC(=O)O,20.7%,–
COc1cc(CN2CCCC(C(=O)c3ccc(SC)cc3)C2)cc(Cl)c1O (centres undefined),11.6%,–
CCCNC(=O)c1ccc(N2CCC3(CC2)CC(c2ccc(Cl)cc2)=NO3)c([N+](=O)[O-])c1,-0.331%,–
CCC(=O)c1cn(CCOc2ccccc2OC)c2ccccc12,33.7%,–
O=C(O)C1CC=CC2CCN(C3CCCCC3)C(=O)C21 (centres undefined),2.51%,–

SMILES,"FP activity change, negative = inhibition",Potency
CCc1ccc(CN(C)C(=O)C2CCC(=O)N(Cc3cccc(OC)c3)C2)nc1 (centres undefined),-5.46%,–
Cc1nc(-c2ccc(NC(=O)c3cccs3)cc2)cs1,–,25.1 µM (active)
CCC(CC)c1nnc(NC(=O)C2CCN(C(=O)c3ccco3)CC2)s1,-19.3%,–
CN(C)c1ccnc(Oc2ccc(F)cc2)c1C#N,9.99%,–
CC1C(=O)C(C)C(c2ccc(O)cc2)NC1c1ccc(O)cc1 (centres undefined),20.1%,–
Cc1cccn2c(=O)c(/C=C3\SC(=S)N(CC(C)C)C3=O)c(NCCCOC(C)C)nc12,–,28.2 µM (active)
c1ccc(Cc2ccc(OCCn3ccnc3)cc2)cc1,-10.6%,–
CC1(C)CCSC(/C=C/c2ccccc2)=N1,–,31.6 µM (active)
Cc1cccc(OCC(=O)Nc2ccc(NC(=O)c3ccco3)c(C)c2)c1,-22.6%,–
Cc1c(CN2CC[C@@H](N3CCN(c4ccccn4)CC3)[C@H](O)C2)[nH]c2ccc(F)cc12,-9.78%,–
COCCNC(=S)N(CCc1c(C)[nH]c2ccc(C)cc12)Cc1cccnc1,7.33%,–
CN(C)c1ccc(N/C=C/C(=O)C(F)(F)F)cc1,–,28.2 µM (active)
COC(=O)c1ccccc1NC(=O)C1CCN(C(=O)N2CCOc3ccccc32)CC1,-28.1%,–
CC(C)C[C@H]1CN=C(Nc2ccccc2)N1CC1CCCCC1,-13.1%,–
Cc1cc(=O)oc2c(C)c(OC(C)C(=O)NC3CCN(Cc4ccccc4)CC3)ccc12 (centres undefined),-2.55%,–
COc1ccc(N2CCN(C(=O)[C@@H](NC(=O)c3cc(OC)cc(OC)c3)C(C)C)CC2)cc1,-22.7%,–
CCN(CC)CCCNC(=O)COc1ccc2oc3c(c2c1)CCCC3,-9.91%,–
Cc1ccc2nc(-c3ccncc3)cc(C(=O)Nc3ccncc3)c2c1,-0.0318%,–
COc1ccc2[nH]c(C(=O)N/N=C/c3cc(OC)c(OC)c(OC)c3)cc2c1,5.44%,–
CCCCC(C(=O)NC(C)(C)C)N(Cc1ccccc1)C(=O)c1snc(C(N)=O)c1N (centres undefined),-3.07%,–
O=C(NNC(=O)c1cc2c(s1)CCCC2)c1ccccc1,2.97%,–
O=C(c1cc(C(=O)N2CCN(c3ccc(F)cc3)CC2)cc([N+](=O)[O-])c1)N1CCN(c2ccc(F)cc2)CC1,2.04%,–
O=C(Nc1nc(-c2ccc(-c3ccccc3)cc2)cs1)c1cnccn1,-16.9%,–
COc1cccc(CCNC(=O)c2cccc(NC(=O)C3=C(C)OCCS3)c2)c1,-0.071%,–
